# Data as given in PubChem BioAssay AID1671192 (National Center for Advancing Translational Sciences (NCATS), 2021).
# Inconclusive results are not listed. Activity calls are given as the source filed them. The call rests on the fitted dose curve; in most records, active means well fitted curve in the direction sought with a large enough effect; inconclusive means small, poorly fitted or top-dose-only effect, or another doubt; inactive means no such curve, though single readings can be large or run the other way.
# Target: Polyunsaturated fatty acid lipoxygenase ALOX15 (Homo sapiens) (UniProt P16050)
# Sequence (P16050 whole entry, looked up): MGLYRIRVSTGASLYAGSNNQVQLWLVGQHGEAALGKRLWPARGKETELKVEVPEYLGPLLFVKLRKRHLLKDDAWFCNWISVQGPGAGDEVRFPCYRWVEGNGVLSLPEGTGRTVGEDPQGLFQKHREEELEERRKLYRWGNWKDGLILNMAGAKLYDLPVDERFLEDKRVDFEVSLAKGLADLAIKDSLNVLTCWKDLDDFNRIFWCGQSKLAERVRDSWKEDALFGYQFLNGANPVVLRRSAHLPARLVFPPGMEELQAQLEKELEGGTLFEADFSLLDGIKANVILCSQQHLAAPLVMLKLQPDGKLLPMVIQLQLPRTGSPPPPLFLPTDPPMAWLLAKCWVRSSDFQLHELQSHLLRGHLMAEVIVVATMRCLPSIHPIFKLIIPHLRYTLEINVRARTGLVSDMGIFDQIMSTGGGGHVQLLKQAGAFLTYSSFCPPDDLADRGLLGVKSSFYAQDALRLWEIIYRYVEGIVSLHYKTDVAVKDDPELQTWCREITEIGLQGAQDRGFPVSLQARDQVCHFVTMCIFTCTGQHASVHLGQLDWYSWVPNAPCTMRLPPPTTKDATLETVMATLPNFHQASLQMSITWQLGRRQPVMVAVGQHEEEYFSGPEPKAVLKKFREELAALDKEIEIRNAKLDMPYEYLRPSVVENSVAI
# Test: Counterscreen qHTS for inhibitors of human arachidonate 12S-lipoxygenase (ALOX12): ALOX15 Assay
# Details: purified ALOX15 enzyme activity; series mostly up to 110 µM
# Outline: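 Xylenol orange–ferric complex formation, read as the 573 nm to 405 nm absorbance ratio, tracks product from 50 uM arachidonic acid turned over for 30 min at RT. Enzyme is 40 nM ALOX15, pH 7.5 HEPES buffer, compound-preincubated 15 min.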
row,SMILES,outcome
1,CC(C)NCCN1CCCC1,inactive
2,CC1C=CC(C)N1c1ncnc2c1CN(C1CCNCC1)C(=O)CN2C (stereo not given),inactive
3,O=C1NCc2ccccc2CC12CCN(Cc1c(F)cccc1Cl)CC2,inactive
4,COc1ccc(C(=O)N2Cc3ccccc3CC23CCCN(C(=O)CCCN)C3)cc1 (stereo not given),inactive
5,CN1CCN(CC2(N)CCCCC2)CC1,inactive
6,CN1CC(=O)N(c2cccc(F)c2)Cc2c(NC3CCNCC3)ncnc21,inactive
7,O=C(O)c1ccc(-c2cnccn2)cc1,inactive
8,O=C(C1CCCC1)N1CC2(CCN(Cc3ccc(Cl)cc3)C2)Cc2ccccc21 (stereo not given),inactive
9,O=c1[nH]c(C2CCCN(Cc3cccc(Cl)c3)C2)nc2ccc(F)cc12 (stereo not given),inactive
10,O=C1NCc2ccccc2CC12CCN(Cc1c[nH]c3ccccc13)C2 (stereo not given),inactive
11,COc1ccc(C(=O)N2CCOC3(CCN(C(=O)CN)CC3)C2)cc1,inactive
12,O=C1NCc2ccccc2CC12CCCN2Cc1cccc(O)c1 (stereo not given),inactive
13,CN1CC(=O)N(C2CCCNCC2)Cc2c1ncnc2N1CCCC(F)C1 (stereo not given),inactive
14,O=C(c1ccc(C(F)(F)F)cc1)N1CCn2c(nnc2C2CCCNC2)C1 (stereo not given),inactive
15,CC(C)Cc1ccc(CN2CCC3(Cc4ccccc4CNC3=O)C2)cc1 (stereo not given),inactive
16,CC(CO)Nc1ncnc2c1CN(C1CCCNCC1)C(=O)CN2C (stereo not given),inactive
17,CCC(=O)N1Cc2ccccc2CC2(CCCCN2CC2CCNC2)C1 (stereo not given),inactive
18,O=C(NCc1ccc(Cl)nc1)c1cnn2c1CN(C(=O)c1ccccc1)CC2,inactive
19,Cn1nc(C2CCNC2)c2c(C(=O)NC3CC3)cc(C3CC3)nc21 (stereo not given),inactive
20,O=C1Nc2ccccc2CC12CN(CC1CCCC1)C2,inactive
